# Pf apPOL block – Pf-apPOL DNA polymerase inhibition; Recombinant Pf-apPOL, molecular beacon fluorescence, 1.5 h; AID 1794808; 210,000 tested, 0.25% active; inhibition, % at 10 µM
# mHTT CaM bind – disrupts binding of mutant huntingtin to calmodulin. 190,000 tested, 3.6% active. inhibition, % at 15 µM. AlphaScreen His-mHTT/GST-CaM binding, luminescence;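 note: 0% = both proteins with DMSO and 100% = one protein alone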
# * marks the source's active call; other numbers are inactive results; i = inactive; nt = not tested or not shown. The full list was thinned out, with hits kept by preference. Cut-off read from the data, not from the text of the source: active = inhibition above about 50%; inactive = the rest.
SMILES,Pf apPOL block,mHTT CaM bind
Cc1ccc(C)c(NC(=O)N2CC(C)C(c3nc(-c4ccncc4)no3)C2)c1 (stereo unspecified),-6,-4
O=C(Cc1ccc(F)cc1)Nc1ccc(CC(=O)NC2CC2)cc1,-8,-8
CCCn1cc2c3c(cccc31)CN(C(=O)c1ccsc1)CC2,5,39
COc1ccc(Br)cc1C(=O)Nc1cccc(-c2nc3ncccc3o2)c1,1,-2
CN(C1CCCCC1)S(=O)(=O)c1ccc(C(=O)Nc2nc(-c3ccccn3)cs2)cc1,-7,99*
COc1cc(OC)c(-c2nc(-c3ccsc3)c(-c3ccccc3)[nH]2)cc1OC,-1,68*
NS(=O)(=O)c1ccc(-n2cccc2/C=N/n2cnnc2)cc1,nt,i
CCCCCCNC(=O)N1C/C=C\C(c2ccc(OC)cc2)N(Cc2ccc(F)cc2)C(=O)C1 (stereo unspecified),-4,48
CCOC(=O)Oc1c(Cl)cc2oc(=O)sc2c1Br,0,54*
CSc1ccccc1NC(=O)C(=O)NCC1CCN(C(=O)c2snnc2C)CC1,-5,-2
O=C1C(=Cc2ccco2)Oc2c1ccc1c2CN(Cc2ccc3c(c2)OCO3)CO1,-7,48
O=C1/C(=C/c2cccc([N+](=O)[O-])c2O)Sc2ccccc21,-4,15
COc1cccc(NC(=O)c2ccc([N+](=O)[O-])c(C)c2)c1,-3,-1
O=C(Nc1cccc(C(F)(F)F)c1)C1COc2ccccc2O1 (stereo unspecified),1,-38
O=C(NCCOc1ccc(F)cc1)c1cc(C2CC2)on1,-37,-24
C[C@H](c1ccccc1)N1C[C@H](COCc2ccccc2)Oc2cc(N3CCC[C@@H]3CO)ccc2S1(=O)=O,-10,30
Cc1[nH]c2ccccc2c1SCCNC(=O)COc1ccc(Cl)cc1,-9,84*
Cc1cc(Br)ccc1OCC(=O)N1CCN(c2ccc([N+](=O)[O-])cc2)CC1,-6,2
O=C(CN1C(=O)NC2(CCCCC2)C1=O)Nc1cccc(F)c1,1,1
CCn1c2c(c3ccccc31)CN(C(=O)c1ccc(C#N)cc1)CC2,-4,54*
COc1ccc(C(=O)N2CC(=O)Nc3ccc(Cl)cc3C2c2ccc(F)cc2)cc1OC (stereo unspecified),-10,71*
CCOc1cccc2c1OC(c1ccc(OC)cc1)N1N=C(c3ccc(C)o3)CC21 (stereo unspecified),-14,81*
O=C(Nc1nnc(-c2ccsc2)o1)c1ccccc1F,-5,40
CSc1ccc(C2Nc3ccc4ncccc4c3C3=C2C(=O)CCC3)cc1 (stereo unspecified),0,23
COCCCNC(=O)CC1CCN(S(=O)(=O)c2c(C)noc2C)CC1,-5,-1
SMILES,Pf apPOL block,mHTT CaM bind
O=C(Nc1ccc(F)cc1F)N1CCCC1c1ccccc1Cl (stereo unspecified),-1,-10
Cc1ccccc1Cn1cc(SCC(=O)N2CCOCC2)c2ccccc21,1,30
CCOC(=O)c1ccc(NC(=O)NC23CC4(C)CC(C)(CC(C)(C4)C2)C3)cc1,-8,-6
CC(=Cc1ccccc1)C=C1SC(=S)N(C(Cc2ccccc2)C(=O)O)C1=O (stereo unspecified),-135,85*
C=CSc1sc(Cl)c(N2CCCCCC2)c1[N+](=O)[O-],6,43
CC(C)NCC(O)COc1ccc(C23CC4CC(CC(C4)C2)C3)cc1 (stereo unspecified),-5,100*
Cc1cc(Cl)ccc1NC(=O)CSc1cccc2cccnc12,-6,18
CCOC(=O)N1CCc2nn(CC(=O)Nc3ccc(C(C)=O)cc3)c(=O)cc2C1,-1,6
COc1ccccc1NC(=O)CC1COc2ccccc2NC1=O (stereo unspecified),0,-4
O=C(C1CCN(Cc2cccc(OCc3ccccc3)c2)CC1)N1CCOCC1,-4,1
O=C1NC(=O)N(Cc2ccco2)C(=O)/C1=C\c1cn(CCOc2ccccc2)c2ccccc12,2,-2
Cc1nc2c(C(=O)NCc3ccccc3)cnn2c(C)c1Cc1c(F)cccc1Cl,10,-11
Nc1ccc2nc(/C=C/c3nc4ccc(N)cc4[nH]3)[nH]c2c1,80*,53*
O=c1[nH]c2ccccc2c(=O)n1Cc1ccccc1,-7,-4
Cc1cc(C)n2c(Nc3ccc4c(c3)OCCO4)c(-c3cccs3)nc2n1,0,18
N#C/C(=C\c1ccc(O)c(O)c1)c1nc(-c2cccc([N+](=O)[O-])c2)cs1,1,66*
CCN1c2cc(C)ccc2-n2cccc2C12CCN(C(=O)NCc1cccc(OC)c1)CC2,2,34
CCC1CCCCN1C(=O)c1ccc2ncc3c(=O)n(-c4ccccc4)[nH]c3c2c1 (stereo unspecified),0,66*
Cc1nc2cc(N3CC(C(=O)Nc4ccc(Br)cc4)CC3=O)ccc2o1 (stereo unspecified),0,-3
CCOC(=O)c1cnc2nc(C)ccc2c1Nc1ccc(Cl)cc1,-8,66*
Cn1c(CNC(=O)C2CCC2)nc2c1CN(C(=O)c1ccoc1)CC2,3,5
N#CCN1CCCC(c2nncn2-c2ccccc2)C1 (stereo unspecified),3,2
COc1cccc(OCCSc2nc3ccccc3s2)c1,-7,96*
O=C(c1ccc(F)cc1)N1CCC(CCNS(=O)(=O)c2cccc3cccnc23)CC1,-4,45
N#Cc1cccc([N+](=O)[O-])c1C#N,-1,-2
SMILES,Pf apPOL block,mHTT CaM bind
Nc1ccc(-c2nc3ccc(C(=O)c4ccc5nc(-c6ccc(N)cc6)[nH]c5c4)cc3[nH]2)cc1,-7,11
CCC(C)n1c(SCc2cc(=O)n3ccccc3n2)nc2ccsc2c1=O (stereo unspecified),0,20
CCOc1ccc(C2CC(c3ccccc3OC(F)F)n3ncnc3N2)cc1Cl (stereo unspecified),-2,24
O=c1[nH]c2ccc(N=Cc3cc([N+](=O)[O-])cc([N+](=O)[O-])c3O)cc2[nH]1,-1,5
CC(C)n1cc2cc(C(=O)NCCCN3CCCC3)sc2c1,-1,23
O=c1[nH]c2ccccc2n1CCCSc1nc2ccccc2o1,-5,51*
O=C(Nc1nnc2ccccn12)c1cccc(F)c1,-11,56*
Cc1cc(C)cc(C(=O)Nc2ccc3c(c2)Sc2ncccc2C(=O)N3C)c1,1,73*
C[C@@]12CCC=C[C@H]1[C@H](c1ccc(F)c(Br)c1)N(Cc1ccccc1)C2=O,3,100*
COc1ccc(-c2c(C)oc3cc(OC(=O)c4ccco4)ccc3c2=O)cc1OC,-5,2
C=CCNC(=O)c1cnn2c(C(F)(F)F)cc(-c3ccccc3)nc12,-4,51*
O=C(CSC1CCCC1)N1CCC(c2nnc(-c3ccco3)o2)CC1,0,100*
O=C1CCCC2=C1C(c1cccc([N+](=O)[O-])c1)Nc1ccc(C(=O)c3ccccc3)cc1N2 (stereo unspecified),-8,56*

# Bioassay records deposited in PubChem by University of Kansas High Throughput Screening Laboratory.
